Where “and” joins values, the source holds several entries; their conditions need not be identical. Equal values may be shown once. Calls of active or inactive are those of the source. Cut-off read from the data, not from the text of the source, unless noted: active = inhibition above about 80%; inactive = the rest.
Experiments:
[1] = LFS_MB_P medulloblastoma growth inhibition, cell-based, chromothripsis tumors, cisplatin or BGB combos (AID 1671449); conditions: LFS_MB_P medulloblastoma cells;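 note: cells exposed for 96 hours; 0% = vehicle DMSO and 100% = killing by high DMSO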
[2] = HDN33 neuroblastoma growth inhibition, cell-based, chromothripsis tumors, cisplatin or BGB combos (AID 1671450); conditions: HDN33 neuroblastoma cells, stronger effect = higher value;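 note: cells exposed to compound for four days; 0% = vehicle DMSO and 100% = cell killing by high DMSO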
[3] = ICB984 medulloblastoma cell growth inhibition, synergistic combos for chromothripsis tumors, cisplatin or BGB combos (AID 1671451; call rule not given here;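 note: cells exposed for 96 hours before readout; 0% = vehicle DMSO and 100% = killing by high DMSO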); conditions: ICB984 medulloblastoma cells, drug combinations, stronger effect = higher value
[4] = LFS_MB_1R medulloblastoma cell growth inhibition, synergistic combos for chromothripsis tumors, cisplatin or BGB combos (AID 1671452); conditions: LFS_MB_1R medulloblastoma cells, stronger effect = higher value;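 note: cells exposed for 96 hours before readout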
[5] = HTB85 osteosarcoma cell growth inhibition, synergistic combos for chromothripsis tumors, BGB or cisplatin IC20 combos (AID 1671453); conditions: HTB85 osteosarcoma cells, drug combinations, stronger effect = higher value;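 note: cells exposed for 96 hours before readout; 0% = vehicle DMSO and 100% = high DMSO killing control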
[6] = CRL2098 osteosarcoma cell growth inhibition, synergistic combos for chromothripsis tumors, BGB or cisplatin IC20 combos (AID 1671454); conditions: CRL2098 osteosarcoma cells, drug combinations, stronger effect = higher value;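 note: cells exposed for 96 h before readout; 0% = vehicle DMSO and 100% = killing by high DMSO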
[7] = HD-MB03 medulloblastoma cell growth inhibition, synergistic combos for chromothripsis tumors, BGB or cisplatin IC20 combos (AID 1671455; in the data active = inhibition above about 83%;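 note: 0% = vehicle DMSO and 100% = high DMSO as cytotoxic control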); conditions: HD-MB03 medulloblastoma cells, stronger effect = higher value
[8] = UWB1.289 ovarian carcinoma cell growth inhibition, synergistic combos for chromothripsis tumors, BGB or cisplatin combos (AID 1671456); conditions: UWB1.289 ovarian carcinoma cells, stronger effect = higher value;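 note: cells exposed to compound for four days; 0% = vehicle DMSO and 100% = killing by high DMSO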
[9] = LFS_MB_2R medulloblastoma cell growth inhibition, synergistic combos for chromothripsis tumors, cisplatin combos (AID 1671457); conditions: LFS_MB_2R medulloblastoma cells, stronger effect = higher value;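 note: cells exposed to compound for four days before readout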
[10] = MDA-MB-436 breast carcinoma cell growth inhibition, synergistic combos for chromothripsis tumors, BGB or cisplatin combos (AID 1671458; call rule not given here;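 note: cells exposed for 96 hours; 0% = vehicle DMSO and 100% = killing by high DMSO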); conditions: MDA-MB-436 breast carcinoma growth inhibition, drug combinations, stronger effect = higher value
[11] = UWB1.289_BRCA1 ovarian cancer growth, cell-based, BGB or cisplatin combinations (AID 1671459); conditions: UWB1.289 BRCA1 ovarian carcinoma, drug combinations, stronger effect = higher value
[12] = human astrocyte viability loss, single and combined drugs, cytotoxicity control for chromothriptic childhood tumor combination screen, cell-based, BGB or cisplatin IC20 combos (AID 1671460); conditions: Human astrocytes, drug combinations, stronger effect = higher value;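 note: cells exposed to compounds for 96 hours before viability readout; 0% = vehicle and 100% = killing control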
[13] = growth inhibition of BT084 medulloblastoma cells, cell-based, ICGC_MB145, cisplatin and BGB IC40 combos (AID 1671461); conditions: drug combinations, stronger effect = higher value;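 note: cells exposed to drugs for 96 hours; 0% = vehicle DMSO and 100% = high DMSO full killing control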
[14] = growth inhibition of RCMB18 medulloblastoma cells, cell-based, cisplatin and BGB IC40 combos (AID 1671462); conditions: stronger effect = higher value;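 note: cells exposed to compound for four days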
[15] = growth inhibition of CRL1545 osteosarcoma cells, cell-based, cisplatin and BGB IC20 combos (AID 1671464); conditions: stronger effect = higher value;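 note: cells exposed to compound for 96 hours before readout; 0% = vehicle DMSO and 100% = high DMSO killing control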
[16] = measured here: combination with BGB IC40, at 0.05 µM
[17] = measured here: with BGB IC20 combination, at 0.5 µM
[18] = measured here: with cisplatin IC20 combination, at 0.5 µM
[19] = measured here: combination with cisplatin, at 0.5 µM
[20] = measured here: combination with cisplatin, at 5 µM

O=c1cc(-c2ccc(O)cc2)[nH]c(=S)[nH]1
inhibition ([1]; at 0.5 µM, stronger effect = higher value): 85.3% (active)
inhibition ([1]; measured here: combination with BGB IC20, at 0.005 µM): -1.36%
inhibition ([1]; measured here: combination with BGB IC40, at 0.005 µM): -7.24%
inhibition [1, 16]: -1.51%
inhibition ([1]; measured here: combination with cisplatin, at 0.5 µM, stronger effect = higher value): 79.3%
inhibition ([1]; measured here: combination with cisplatin, at 5 µM, stronger effect = higher value): 3.08%
inhibition ([2]; BGB combo, at 5 µM): -16.4%
inhibition ([2]; at 0.5 µM): -17.1% (inactive)
inhibition ([2]; cisplatin combo, at 5 µM): -30.3%
inhibition [2, 17]: -22.1%
inhibition [2, 18]: -12.8%
inhibition ([2]; single agent, at 5 µM): -27.7%
inhibition ([3]; BGB IC20 combo, at 0.005 µM): -9.88%
inhibition ([3]; BGB IC40 combo, at 0.005 µM): -25.6%
inhibition ([3]; BGB IC40 combo, at 0.05 µM): -24.8%
inhibition ([3]; at 0.5 µM): -27.2% (inactive)
inhibition ([3]; cisplatin combo, at 0.05 µM): -31.2%
inhibition ([3]; cisplatin combo, at 0.5 µM): -50.4%
inhibition ([3]; cisplatin combo, at 5 µM): -7.23%
inhibition ([3]; measured here: 5 uM single agent, at 5 µM): -15.4%
inhibition ([4]; at 0.5 µM): -1.38% (inactive)
inhibition [4, 16]: -3.87%
inhibition [4, 19]: -24.1%
inhibition [4, 20]: 1.81%
inhibition ([5]; at 0.5 µM): -22.5% (inactive)
inhibition ([5]; measured here: with BGB IC20, at 0.5 µM): -21.9%
inhibition ([5]; measured here: with BGB IC20, at 5 µM): -6.6%
inhibition ([5]; measured here: with cisplatin IC20, at 0.5 µM): -20.1%
inhibition ([5]; measured here: with cisplatin IC20, at 5 µM): 14%
inhibition ([5]; single agent, at 5 µM): -1.02%
inhibition ([6]; at 0.5 µM): -53% (inactive)
inhibition ([6]; measured here: combination with BGB at IC20, at 0.5 µM): -28.7%
inhibition ([6]; measured here: combination with cisplatin at IC20, at 0.5 µM): -91.5%
inhibition ([7]; at 0.5 µM): -13.4% (inactive)
inhibition ([7]; measured here: combo with BGB at IC20, at 0.5 µM): -10.4%
inhibition ([7]; measured here: combo with cisplatin at IC20, at 0.5 µM): -24.5%
inhibition ([8]; at 0.5 µM): -11.6% (inactive)
inhibition ([8]; measured here: inhibition with BGB combination, at 0.05 µM): -5.24%
inhibition ([8]; measured here: inhibition with cisplatin combination, at 0.05 µM): -19.2%
inhibition ([9]; at 0.5 µM): -8.7% (inactive)
inhibition [9, 19]: -16.1%
inhibition [9, 20]: -5.06%
inhibition ([10]; at 0.5 µM): -9.32% (inactive)
inhibition ([10]; measured here: BGB combination, at 0.5 µM): -13.5%
inhibition ([10]; measured here: BGB combination, at 5 µM): -8.05%
inhibition ([10]; measured here: cisplatin combination, at 0.5 µM): -15.9%
inhibition ([10]; measured here: cisplatin combination, at 5 µM): -5.07%
inhibition ([11]; BGB combination, concentration series, at 5 µM): -21.3%
inhibition ([11]; at 0.5 µM): -19.2% (inactive)
inhibition ([11]; cisplatin combination, concentration series, at 5 µM): 2.65%
inhibition ([12]; at 0.5 µM): -9.33% (inactive)
inhibition ([12]; measured here: combo with BGB IC20, at 0.5 µM): -17.6%
inhibition ([12]; measured here: combo with cisplatin IC20, at 0.5 µM): -15.4%
inhibition ([13]; at 0.5 µM): 6.07% (inactive)
inhibition ([13]; cisplatin combination, at 0.5 µM): -1.5%
inhibition ([13]; cisplatin combination, at 5 µM): -121%
inhibition ([13]; measured here: BGB IC40 combination 0.05 uM, at 0.05 µM): 27.5%
inhibition ([13]; single agent, at 5 µM): 15.9%
inhibition ([14]; at 0.5 µM): -1.5% (inactive)
inhibition ([14]; cisplatin combo, at 5 µM): -3.95%
inhibition ([14]; measured here: BGB IC40 combination, at 0.05 µM): -13.5%
inhibition [14, 19]: -10.5%
inhibition ([14]; single agent, at 5 µM): 21.7%
inhibition ([15]; at 0.5 µM): -18.8% (inactive)
inhibition [15, 17]: -19.4%
inhibition [15, 18]: -20.3%
inhibition ([15]; single agent, at 0.05 µM): 0.873%
inhibition ([15]; single agent, at 5 µM): -68.2%

CCc1c2c(nc3ccc(OC(=O)N4CCC(N5CCCCC5)CC4)cc13)-c1cc3c(c(=O)n1C2)COC(=O)C3(O)CC (stereo not given)
inhibition [1, 16]: -19.5% and -4.73% and -44.6%
inhibition ([13]; at 0.5 µM): -22.5% (inactive) and 1.41% (inactive) and -20.7% (inactive)

Reference: PubChem BioAssay
